Compound activity as filed in PubChem.
The list is not random: actives were taken first. Their share in the collection is about 2.2%.
NPR2 activator – GC-B (human) receptor activation | activation, % at 10 µM | HEK293-GC-B cells, CNP EC30, cGMP TR-FRET; 0% at EC30 CNP, 100% saturating CNP | P20594 | 370,000 compounds, 0.11% hits;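 active = activation at 10 µM reaching about 35% in either raw or pattern-adjusted values, limit read from the data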
ADAM17 inh – ADAM17 inhibition, QFRET primary screen. recombinant ADAM17, EDANS/DABCYL FRET peptide cleavage. AID 720648. inhibition, % at 6.95 µM. 370,000 compounds, 0.83% hits. P78536;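 active = inhibition above the mean of compounds lying between control limits plus 3 SD, set per campaign, cut at about 8.5% in these data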;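 also: 0% = DMSO-only wells as the low control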
NPR1 activator – GC-A (human) enzyme activation; P16066; HEK293 GC-A cells, cGMP TR-FRET, EC30 ANP; 0% at EC30 ANP, 100% saturating ANP; activation, % at 10 µM; 370,000 compounds, 0.14% hits; in the data active = activation above about 40%
proKLK7 act – activators of human kallikrein-7 zymogen. purified proKLK7, EDANS-DABCYL substrate fluorescence; 100% is mature enzyme control, 0% vehicle. activation, % at 7 µM. 370,000 compounds, 0.9% hits;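 active = activation above the mean of all tested compounds plus 3 SD, computed per campaign excluding outliers beyond control limits, cut at about 13% in these data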
Target sequence (P49862 whole entry, looked up): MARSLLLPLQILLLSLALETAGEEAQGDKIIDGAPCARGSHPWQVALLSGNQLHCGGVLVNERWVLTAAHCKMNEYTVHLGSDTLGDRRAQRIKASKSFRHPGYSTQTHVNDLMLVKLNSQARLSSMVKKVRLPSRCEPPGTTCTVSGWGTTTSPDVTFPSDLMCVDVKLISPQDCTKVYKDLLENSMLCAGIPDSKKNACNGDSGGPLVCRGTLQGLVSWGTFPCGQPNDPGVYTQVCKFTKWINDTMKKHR
ADAM10 inh – inhibitors of human ADAM10 | O14672 | recombinant ADAM10, EDANS/DABCYL FRET peptide cleavage, 3 h | inhibition, % at 7 µM | 370,000 compounds, 0.62% hits | AID 720582;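 active = inhibition above a per-campaign cutoff equal to the mean of compounds falling between control-based bounds plus 3 SD, cut at about 20% in these data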;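 also: 0% = DMSO wells while the 100% control is not disclosed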
ADAM10 confirm – confirmation of inhibitors of human ADAM10 | 2,100 compounds, 1% hits | ADAM10 QFRET peptide cleavage, EDANS fluorescence | AID 743208 | inhibition, % at 6.95 µM | shares compounds with ADAM10 inh;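 active = inhibition above about 20% chosen separately for each screening run, limit read from the data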;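 also: 0% = DMSO wells and 100% = marimastat wells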
ADAM17 counter – counter-screen for ADAM10 exosite inhibitors: inhibitors of human ADAM17; inhibition, % at 6.95 µM; ADAM17 QFRET peptide cleavage, EDANS fluorescence; 2,100 compounds, 0.5% hits; shares compounds with ADAM10 inh;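 active = mean triplicate inhibition above the solvent-only control wells' mean plus 3 SD, cut at about 12% in these data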;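 also: 0% = DMSO wells and 100% = marimastat wells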
* hit, by the source's call; i = inactive; · = no result shown.

SMILES	NPR2 activator	ADAM17 inh	NPR1 activator	proKLK7 act	ADAM10 inh	ADAM10 confirm	ADAM17 counter
CC(=O)Nc1cccc(C(=O)OC(C(=O)c2ccc(C)cc2)c2ccccc2)c1 (stereo not given)	3	7	-4	0	25*	5	2
NC(=O)[C@H]1CC2(CC(c3cccc(NC(=O)CC(c4ccccc4)c4ccccc4)c3)=NO2)CN1C(=O)c1ccccc1C(=O)c1ccccc1 (stereo not given in full)	2	9	1	0	20*	8	3
O=C(CSc1nnc(-c2cccnc2)n1-c1ccc(Cl)cc1)c1ccc(F)cc1	-6	-3	-3	0	-3	·	·
O=C(Nc1ccc(S(=O)(=O)NCCc2ccccc2)cc1)c1ccc(Br)o1	-3	6	-4	-1	21*	2	1
Oc1ccc(C[C@H]2CNC(=S)N2CC2CCCN2C[C@H](Cc2ccc(O)cc2)N2C[C@H](Cc3ccccc3)N(CC3CCCCC3)C2=S)cc1 (stereo not given in full)	0	13*	3	0	20*	25*	9
Cc1ccccc1CN1CCCCC(NC(=O)c2ccc(-c3ccccc3)cc2)C1=O (stereo not given)	6	3	5	0	13	·	·
Cc1sc2ncnc(N3CCC(C(=O)NNC(=O)COc4ccc(Cl)cc4)CC3)c2c1C	-10	2	-14	0	21*	1	0
COc1ccc(/C=C2/CN(Cc3ccc(OC)cc3OC)C3=NC(c4ccc5ccccc5c4)CC(=O)N32)cc1 (stereo not given)	-5	-8	-4	·	-44	·	·
CN(CC(=O)NCc1ccc(F)cc1)CC(=O)Nc1ccc(Cl)c(C(F)(F)F)c1	-9	5	-5	0	23*	0	0
O=C(COC(=O)CCc1c[nH]c2ccccc12)NC(c1ccccc1)c1ccccc1	-3	7	-2	0	24*	7	2
CC(C)(C)S(=O)N1Cc2cc(C(=O)O)nc(-c3cccc(-c4cc5ccccc5o4)c3)c2[C@H]1CCO (stereo not given in full)	2	-3	-2	0	-14	·	·
COc1ccccc1[C@H]1C(c2ccc(F)cc2)=NN(c2ccccc2)[C@@H]1CO	-3	i	5	-58	i	·	·
CCOc1ccc(-n2c(SCC(=O)c3ccccc3Cl)nnc2-c2ccncc2)cc1	-6	5	-4	0	9	·	·
COCCNC(=S)N1CCN(c2nc(-c3cccc(OC)c3)cs2)CC1	-3	5	-2	0	21*	1	0
COc1ccc(NC(=O)c2ccc(-c3ccccc3)cc2)cc1NS(=O)(=O)c1ccc(F)cc1	2	8	-2	-4	24*	31*	9
O=C(NCCOc1ccccc1)c1cccc(S(=O)(=O)N2CCN(Cc3ccccc3)CC2)c1	3	7	0	0	24*	4	1
O=C(CCc1ccccc1)N[C@H]1[C@@H](OC(=O)C2CC2)CCC[C@@]12C(=O)N(Cc1ccccc1)c1ccccc12	6	5	-6	0	13	·	·
COc1ccccc1-c1cc(N)n(S(=O)(=O)c2cccc3nsnc23)n1	-7	4	-9	0	23*	2	-1
C[C@H]1[C@H](NC(=O)c2cccc(Cl)c2)CC[C@@]23CCCN2C(=O)CCC[C@@H]13	-4	-4	3	·	-8	·	·
CC(C)COc1ccc(CNC(=S)Nc2ccccc2)cc1Cl	6	5	-1	0	21*	10	2
COc1ccc(-c2cc(-c3ccc(C)cc3)n[nH]2)c(O)c1	-4	6	-6	0	33*	2	2
Cc1cnn(CCC(=O)NNC(=S)Nc2ccc(F)cc2)c1	2	7	3	0	20*	1	2
